This note sets out measurements from PubChem BioAssay.

Activity calls are given as the source filed them.

The nature of test [1]: binders of probe aFSTL3 on microarray, primary screen, stem cell growth factor project, biochemical, small-molecule microarray, fluorescence 635/667 (AID 1064).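 Note: measures binding of the biotinylated anti-FSTL3 antibody to printed compounds.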 The following applies: higher = more signal.
A short description of test [2]: binders from COS7 lysate, DM2A8 probe, primary screen, torsin A project, cell lysate, small-molecule microarray, fluorescence 635/667 (AID 1065). The following applies: higher = more signal, COS7 lysate expressing mutant human TOR1A.
A short description of test [3]: binders of probe aFGF2 on microarray, primary screen, stem cell growth factor project, biochemical, small-molecule microarray, fluorescence 635/667 (AID 1067).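 Note: measures binding of biotinylated aFGF2 protein to printed compounds on slides; z-score merges feature fluorescence and signal-to-noise across triplicate slides.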 The following applies: higher = more signal.
Test [4] is described as follows: binders of probe aFGF10 on microarray, primary screen, stem cell growth factor project, biochemical, small-molecule microarray, fluorescence 635/667 (AID 1071).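 Note: score merges 667 nm spot intensity and signal to noise from triplicate slides.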 The conditions noted are these: higher = more signal.
Test [5] deals with Neurogenic locus notch homolog protein 2 (Homo sapiens) (UniProt Q04721). Nature of the test: Notch2 binders on small-molecule microarrays, primary screen, biochemical, small-molecule microarray, 635 nm fluorescence, stem cell growth factors (AID 1073). The following applies: Notch2 binding, higher = more signal.
Test [6] has as its target Pro-neuregulin-1, membrane-bound isoform (Homo sapiens) (UniProt Q02297). Nature of the test: NRG1 binders on small-molecule microarrays, primary screen, psychiatric disease protein project, biochemical, small-molecule microarray, fluorescence 635/667 (AID 1075).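 Note: score combines 667 nm spot fluorescence with signal to noise.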 The conditions noted are these: NRG1 binding, 635 nm fluorescence, higher = more signal.
In test [7] the test system is Neuregulin-1 EGF-like domain. Nature of the test: binders of neuregulin-1 EGF-like domain, primary screen, biochemical, small-molecule microarray, 635 nm fluorescence (AID 1081).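 Note: binding of the protein to compounds printed on small-molecule microarray slides.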 The conditions noted are these: small-molecule microarray binding, higher = more signal.
A short description of test [8]: FRG1 promoter luciferase signal modulators, primary screen, FRG1 inhibition for FSHD, cell-based, C2C12 myotubes, firefly/Renilla luciferase, luminescence (AID 1084). The conditions noted are these: higher = more signal, called active from +8 up or from −8 down.
The nature of test [9]: binders of probe aFST on microarray, primary screen, stem cell growth factor project, biochemical, small-molecule microarray, fluorescence 635/667 (AID 1086).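 Note: score merges 667 nm fluorescence with signal-to-noise of each printed compound spot.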 The conditions noted are these: higher = more signal.
A short description of test [10]: binders of probe aHhip on microarray, primary screen, stem cell growth factor project, biochemical, small-molecule microarray, fluorescence 635/667 (AID 1087).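 Note: score merges spot fluorescence at 667nm with spot signal to noise ratio.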 The following applies: higher = more signal.

Pro-neuregulin-1, membrane-bound isoform (Homo sapiens), sequence (Q02297 whole entry, looked up, the tested form may be a part, canonical isoform): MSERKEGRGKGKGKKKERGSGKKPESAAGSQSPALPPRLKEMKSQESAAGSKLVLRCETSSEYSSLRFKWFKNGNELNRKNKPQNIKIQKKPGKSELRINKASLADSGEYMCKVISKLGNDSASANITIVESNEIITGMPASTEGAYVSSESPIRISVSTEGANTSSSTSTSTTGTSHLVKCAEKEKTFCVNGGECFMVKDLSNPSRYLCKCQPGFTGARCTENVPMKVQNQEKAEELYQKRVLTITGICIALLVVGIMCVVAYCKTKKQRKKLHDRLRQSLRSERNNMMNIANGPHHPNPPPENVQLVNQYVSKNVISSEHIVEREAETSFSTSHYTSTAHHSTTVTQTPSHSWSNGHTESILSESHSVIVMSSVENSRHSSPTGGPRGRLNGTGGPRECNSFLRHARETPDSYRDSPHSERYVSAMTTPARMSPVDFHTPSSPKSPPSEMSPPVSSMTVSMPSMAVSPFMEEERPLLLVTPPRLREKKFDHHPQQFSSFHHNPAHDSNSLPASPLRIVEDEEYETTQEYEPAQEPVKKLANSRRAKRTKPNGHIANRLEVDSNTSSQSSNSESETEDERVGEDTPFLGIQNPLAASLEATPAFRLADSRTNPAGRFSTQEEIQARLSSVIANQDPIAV
Neurogenic locus notch homolog protein 2 (Homo sapiens), sequence (Q04721 whole entry, looked up, canonical isoform): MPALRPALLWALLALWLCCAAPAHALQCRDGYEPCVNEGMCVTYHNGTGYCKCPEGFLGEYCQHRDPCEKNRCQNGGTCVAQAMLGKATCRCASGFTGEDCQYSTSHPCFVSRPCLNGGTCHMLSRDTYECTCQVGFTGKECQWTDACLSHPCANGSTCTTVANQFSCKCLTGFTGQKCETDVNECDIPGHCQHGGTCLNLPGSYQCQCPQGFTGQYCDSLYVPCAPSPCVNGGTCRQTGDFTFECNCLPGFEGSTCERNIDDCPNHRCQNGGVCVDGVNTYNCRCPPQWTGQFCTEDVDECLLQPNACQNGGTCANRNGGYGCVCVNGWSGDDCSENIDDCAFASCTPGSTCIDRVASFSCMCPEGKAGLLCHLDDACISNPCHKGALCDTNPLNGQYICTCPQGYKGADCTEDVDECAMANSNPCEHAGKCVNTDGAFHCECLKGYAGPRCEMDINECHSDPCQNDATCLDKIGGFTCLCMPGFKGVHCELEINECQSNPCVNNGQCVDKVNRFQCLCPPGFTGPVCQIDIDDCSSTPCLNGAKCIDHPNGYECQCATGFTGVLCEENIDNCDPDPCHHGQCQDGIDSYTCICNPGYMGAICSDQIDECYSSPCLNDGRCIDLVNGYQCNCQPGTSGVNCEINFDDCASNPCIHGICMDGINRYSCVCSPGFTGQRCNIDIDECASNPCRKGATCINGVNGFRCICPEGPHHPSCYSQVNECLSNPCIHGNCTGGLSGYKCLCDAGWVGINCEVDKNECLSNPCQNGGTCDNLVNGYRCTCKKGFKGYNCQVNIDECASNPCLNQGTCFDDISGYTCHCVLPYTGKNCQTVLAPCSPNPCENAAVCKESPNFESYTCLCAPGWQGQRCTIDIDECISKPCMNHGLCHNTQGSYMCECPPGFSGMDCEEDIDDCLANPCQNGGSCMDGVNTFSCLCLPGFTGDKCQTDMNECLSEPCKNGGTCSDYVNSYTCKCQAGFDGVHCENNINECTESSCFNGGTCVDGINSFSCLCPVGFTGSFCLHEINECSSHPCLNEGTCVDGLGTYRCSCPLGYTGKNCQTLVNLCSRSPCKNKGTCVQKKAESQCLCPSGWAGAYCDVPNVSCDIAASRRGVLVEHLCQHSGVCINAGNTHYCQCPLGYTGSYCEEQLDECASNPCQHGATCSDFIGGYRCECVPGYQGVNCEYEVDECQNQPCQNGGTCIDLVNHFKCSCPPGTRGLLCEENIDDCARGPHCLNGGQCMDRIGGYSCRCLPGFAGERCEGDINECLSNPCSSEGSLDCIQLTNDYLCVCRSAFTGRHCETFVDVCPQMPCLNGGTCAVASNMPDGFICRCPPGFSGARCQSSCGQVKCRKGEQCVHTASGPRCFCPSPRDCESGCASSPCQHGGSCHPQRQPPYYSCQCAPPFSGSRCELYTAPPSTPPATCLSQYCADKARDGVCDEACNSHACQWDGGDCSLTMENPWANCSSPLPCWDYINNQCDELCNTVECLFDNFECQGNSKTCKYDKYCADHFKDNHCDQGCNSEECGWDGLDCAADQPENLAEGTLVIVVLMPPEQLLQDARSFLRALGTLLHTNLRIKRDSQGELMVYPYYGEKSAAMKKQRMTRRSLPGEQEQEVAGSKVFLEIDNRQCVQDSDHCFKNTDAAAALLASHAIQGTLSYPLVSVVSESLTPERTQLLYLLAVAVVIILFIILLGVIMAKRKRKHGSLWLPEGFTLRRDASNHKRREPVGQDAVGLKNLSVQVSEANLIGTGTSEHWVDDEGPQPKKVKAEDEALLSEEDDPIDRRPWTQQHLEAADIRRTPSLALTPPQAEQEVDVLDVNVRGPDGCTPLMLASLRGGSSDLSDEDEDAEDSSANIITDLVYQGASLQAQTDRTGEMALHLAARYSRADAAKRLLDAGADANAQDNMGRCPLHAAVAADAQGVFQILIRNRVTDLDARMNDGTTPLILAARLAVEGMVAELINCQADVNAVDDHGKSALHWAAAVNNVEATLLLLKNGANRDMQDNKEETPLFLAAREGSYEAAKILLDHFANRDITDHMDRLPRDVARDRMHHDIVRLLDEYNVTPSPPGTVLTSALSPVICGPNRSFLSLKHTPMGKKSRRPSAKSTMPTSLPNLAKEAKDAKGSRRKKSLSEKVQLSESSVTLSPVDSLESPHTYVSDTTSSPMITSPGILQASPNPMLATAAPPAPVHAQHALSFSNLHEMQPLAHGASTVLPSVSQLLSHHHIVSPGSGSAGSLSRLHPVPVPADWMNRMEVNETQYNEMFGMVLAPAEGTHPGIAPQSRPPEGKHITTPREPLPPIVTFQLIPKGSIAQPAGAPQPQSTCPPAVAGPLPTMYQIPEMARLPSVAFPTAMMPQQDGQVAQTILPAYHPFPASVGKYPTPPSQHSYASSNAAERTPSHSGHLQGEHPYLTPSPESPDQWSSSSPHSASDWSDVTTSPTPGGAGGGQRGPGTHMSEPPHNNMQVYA

Take `CS(=O)(=O)CCOC(=O)C1=CC(CCCO)=CC(c2ccc(CN3CCCC3)cc2)N(Cc2cccc(OC(F)(F)F)c2)C=C1C(=O)OCCS(C)(=O)=O` (stereo not given): the composite z-score in [1] is 0.384; in test [2] it was 0.851; in test [3], 0.0036; in test [4] it was 0.952; in test [5], 0.978; in test [6] it was 0.691. Also, the values for the composite z-score in [7], in [9] and in test [10] were 0.909, 0.66 and 0.154, respectively. The z-score in [8] is 0.173 (inactive).
For `COC(=O)C[C@H]1O[C@@H](CCc2ccccc2)[C@@H](C)[C@@H]1[Si](C)(C)c1ccc(OC)cc1`, the composite z-score is -0.136 in [1]; -0.724 in test [2]; -0.17 in test [3]; -0.318 in test [4]; -0.514 in [5]; -0.553 in test [6]. Moreover, the composite z-score in test [7] was -0.743; in test [9] it was -0.165; in [10], -0.137. In [8], the z-score was -0.149 (inactive).
For `COCCOC(=O)N1C(=O)[C@@]2(c3cc(C#CC4=CCCCC4)ccc31)[C@H](c1ccc(OCCO)cc1)N1[C@H](c3ccccc3)[C@H](c3ccccc3)OC(=O)[C@H]1[C@@H]2C(=O)N1CCc2cc(OC)c(OC)cc2C1`, the composite z-score in [1] was -0.16; in [2] it was 0.36; in test [3] it was -0.0242; in [4], 0.666; in test [5], 1.43; in test [6] it was 0.395. Also, the figures for the composite z-score in test [7], in test [9] and in [10] were 1.15, 0.596 and -0.0994, respectively. The z-score in test [8] was -0.211 (inactive).
`COc1ccc([Si](C)(C)[C@@H]2[C@@H](CCO)O[C@]3(C(=O)N(Cc4cccc(N5CCOC5=O)c4)c4ccccc43)[C@H]2C)cc1`: the composite z-score in test [1] was 0.0806; in test [2], 0.229; in [3], -0.0704; in test [4], 0.289; in [5] it was 1.03; in [6], 0.775. In addition, the composite z-score in [7] is 0.953; in [9], 0.0855; in test [10], -0.156. In addition, the z-score in test [8] was -1.65 (inactive).
`COc1ccc(CCNC(=O)[C@@]2(c3ccc([N+](=O)[O-])cc3)CC(=O)N(CC34CC5CC(CC(C5)C3)C4)[C@@H]2c2ccc(CO)cc2I)cc1`: the composite z-score was -0.235 in test [1]; 1 in test [2]; 0.0569 in test [3]; 0.377 in [4]; 0.6 in test [5]; 1.09 in test [6]. The composite z-score in test [7] was 1.2; in test [9] it was -0.0217; in test [10], -0.446. Besides, the z-score in [8] is -1.64 (inactive).
As to `CCCCC(O)C1C=CC2C(=O)N(C)C(=O)C2N1N1CCCCC1` (stereo not given), the composite z-score turned out to be 0.515 in test [1]; 0.314 in test [2]; 0.0311 in test [3]; 0.591 in test [4]; 1.56 in test [5]; 1.12 in test [6]. For the same compound, the composite z-score was 1.42 in test [7], 1.3 in test [9] and -0.0618 in [10]. Also, in [8], the z-score was 0.733 (inactive).
Regarding `COC(=O)c1c2oc(c1C(=O)OC)C(=O)N[C@@H](C(C)C)Cn1cc(nn1)C1(CCCCC1)NC(=O)N[C@H](CO)CC2`, the composite z-score in test [1] was -0.458; in test [2] it was 0.104; in test [3], -0.124; in test [4] it was 0.471; in [5], -0.178; in test [6], 0.356. Also, the composite z-score in test [7] is 0.859; in test [9], -0.0464; in [10], 0.0881. For the same compound, the z-score in [8] is -0.965 (inactive).
On to `O=C1O[C@@H](c2ccccc2)[C@@H](c2ccccc2)N2[C@@H](c3ccccc3OCCO)[C@]3(C(=O)Nc4ccccc43)[C@@H](C(=O)O)[C@H]12`, for which the composite z-score was -0.229 in test [1]; -0.0324 in [2]; 0.0301 in test [3]; 0.551 in test [4]; 0.522 in test [5]; 1.57 in test [6]. Further, the composite z-score in test [7] is 1.12; in test [9], -0.0073; in test [10], 0.0524. For the same compound, the z-score in test [8] was -1.84 (inactive).
Turning to `C=C(/C(=C/C[C@H](OC(=O)c1ccncc1)c1ccc(OCCO)cc1)c1cc(C(=O)OC)ccc1OC)C(C)C`, the composite z-score in test [1] is -0.0836; in test [2], 0.362; in [3] it was -0.134; in [4], 0.607; in test [5], -0.478; in test [6] it was 0.892. Further, the composite z-score was 0.781 in [7], 0.87 in test [9] and -0.0994 in test [10]. In addition, the z-score in test [8] was 6.19 (inactive).
With `COc1ccc(NN2C(C(O)c3ccc(N(C)C)cc3)C=CC3C(=O)N(C4CCCCC4)C(=O)C32)cc1` (stereo not given), the composite z-score turned out to be 0.419 in test [1]; 0.427 in test [2]; 0.157 in [3]; 1.01 in test [4]; 1.53 in test [5]; 1.05 in test [6]. Further, the composite z-score in [7] is 1.15; in test [9] it was 0.352; in test [10], 0.284. Moreover, the z-score in test [8] was 0.613 (inactive).
Turning to `COc1ccc(CCNC(=O)[C@@]2(C)c3ccccc3C(=O)N(c3ccc(C)cn3)[C@H]2c2ccc(CO)cc2)cc1`, the composite z-score in [1] was -0.561; in test [2], -0.997; in test [3], -0.171; in test [4], -0.516; in test [5] it was -0.859; in test [6], 0.884. The composite z-score in test [7] was 1.34; in [9], -0.389; in test [10] it was -0.13. Also, in test [8], the z-score is 1.07 (inactive).
With `O=C1C2C=CC(C(O)c3ccc(F)cc3)N(Nc3ccc([N+](=O)[O-])cc3)C2C(=O)N1c1ccccc1` (stereo not given), the composite z-score in [1] was 0.0759; in [2], -0.358; in [3], 0.16; in test [4] it was 0.305; in test [5], 1.45; in test [6], 2. The composite z-score came to 1.37 in test [7], 1.02 in [9] and 0.0373 in test [10]. Further, the z-score in [8] was -0.132 (inactive).
`COC(=O)[C@@]1(Cc2ccc(OC)cc2)[C@H]2c3cc(C(=O)N(C)C)n(Cc4ccc(C(F)(F)F)nc4)c3C[C@H]2CN1C(=O)c1ccccc1`: the composite z-score in test [1] amounted to 0.125; in test [2], 0.114; in test [3], 0.0343; in test [4], 0.459; in test [5], 1.53; in test [6], 1.34. Also, the results for the composite z-score in test [7], in test [9] and in [10] were 1.01, 0.597 and -0.0237, respectively. Besides, the z-score in [8] was 0.515 (inactive).
As for `COc1ccc(-c2cc3c(c(Cc4ccccc4)n2)[Si](C(C)C)(C(C)C)OC3)cn1`, the composite z-score in [1] was -0.305; in test [2], 0.28; in test [3], -0.0668; in test [4], 0.0198; in [5], 0.0333; in test [6], -0.53. Also, the composite z-score in [7] is -0.723; in [9], 0.29; in test [10] it was -0.236. The z-score in [8] was -1.27 (inactive).
Regarding `COC(=O)c1c(CC[C@@H](CO)NC(=O)NCCc2c[nH]c3ccccc23)oc(C(=O)Cc2ccccc2)c1C(=O)OC`, the composite z-score is -0.379 in [1]; 0.488 in test [2]; 0.0858 in test [3]; 0.203 in test [4]; 0.0378 in test [5]; -0.0379 in test [6]. For the same compound, the composite z-score in test [7] turned out to be 0.939; in test [9], 0.224; in test [10] it was 0.0036. Further, the z-score in [8] is 1.49 (inactive).
